Drawing on PubChem BioAssay (NCI), this text covers growth for 21 compounds.

The structures appear in SMILES notation. Where “and” joins values, the source holds several entries; their conditions need not be identical. Equal values may be shown once. About 83,000 compounds went through this panel and 20% of them were active in at least one assay; those are over-represented in the sample as a whole.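 Method: cells in 96-well plates; compound added at one concentration; 48 h incubation; percent growth measured; values under 10 scored active.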 Calls of active or inactive are those of the source.

Experiment in all cases: NCI-60 one-dose screen, 48 h (100 = growth as untreated, 0 = no growth, -100 = all killed)
One test deals with SK-MEL-2 melanoma. The settings on record: 10 µM.
The next test deals with SN12C renal. The settings on record: 10 µM.
The test system of the next test is UO-31 renal. The settings on record: 10 µM.
The next test has as its system TK-10 renal.
A further test relates to ACHN renal. The settings on record: 10 µM.
The test system of another test is CAKI-1 renal. The settings on record: 10 µM.
The next test has as its system HL-60(TB) leukemia. The settings on record: 10 µM.
A further test has as its system CCRF-CEM leukemia. The settings on record: 10 µM.
Another test deals with EKVX NSCLC. The settings on record: 10 µM.
The test system of the next test is A498 renal. The settings on record: 10 µM.

For the compound `Cc1ccc(C(=O)C2C(c3ccccc3)N2C2CCCCC2)cc1` (stereo unspecified), the growth was 101% (inactive) and 98.3% (inactive) in the test with SK-MEL-2 melanoma; 107% (inactive) and 100% (inactive) with SN12C renal; 92.8% (inactive) and 73.4% (inactive) in the test with UO-31 renal; 137% (inactive) and 108% (inactive) in the test with TK-10 renal (10 µM unless noted); 113% (inactive) and 97.9% (inactive) in the test on ACHN renal; 107% (inactive) and 94.3% (inactive) in the test on CAKI-1 renal. Further, the growth was 98.3% (inactive) and 94.8% (inactive) with HL-60(TB) leukemia; 94.2% (inactive) and 96% (inactive) in the test on CCRF-CEM leukemia.

Take `NC(=O)c1cc([N+](=O)[O-])c(Cl)c([N+](=O)[O-])c1`: the growth with SK-MEL-2 melanoma is 154% (inactive); in the test with EKVX NSCLC, 98.3% (inactive); in the test on SN12C renal, 100% (inactive); in the test on TK-10 renal (10 µM unless noted), 84.1% (inactive); with ACHN renal, 92.7% (inactive); in the test with CAKI-1 renal, 87.6% (inactive). Further, the growth in the test on HL-60(TB) leukemia was 20.1% (inactive); with CCRF-CEM leukemia, -32.4% (active).

Regarding `NNc1ccccc1`, the growth in the test with EKVX NSCLC is 89.6% (inactive); in the test with SN12C renal it was 97.3% (inactive); in the test on UO-31 renal, 64% (inactive); with TK-10 renal (10 µM unless noted), 42.3% (inactive); with ACHN renal, 64.5% (inactive); in the test on CAKI-1 renal, 65.4% (inactive). In addition, the results for the growth in the test on HL-60(TB) leukemia and in the test on CCRF-CEM leukemia were 5.84% (active) and 42.7% (inactive), respectively.

As to `COc1cc2c(c(OC)c1OC)-c1ccc(O)c(=O)cc1[C@@H](NC(C)=O)CC2`, the growth with SK-MEL-2 melanoma was 47.9% (inactive); in the test on SN12C renal, 60% (inactive); in the test on UO-31 renal it was 53.3% (inactive); in the test on TK-10 renal (10 µM) it was 64.4% (inactive); in the test on TK-10 renal (100 µM), 12.6% (inactive); in the test with ACHN renal it was 61.2% (inactive). The growth with CAKI-1 renal was 26.6% (inactive); in the test on HL-60(TB) leukemia, 36% (inactive); with CCRF-CEM leukemia, 16.2% (inactive).

Turning to `O=C(CBr)Nc1ccc(Cl)cc1`, the growth in the test on SK-MEL-2 melanoma was 103% (inactive); in the test on SN12C renal, 85.5% (inactive); in the test with UO-31 renal it was 90.1% (inactive); in the test with TK-10 renal (10 µM unless noted), 111% (inactive); in the test on ACHN renal, 64% (inactive); with CAKI-1 renal, 22% (inactive). In addition, the growth with A498 renal was 104% (inactive); in the test on CCRF-CEM leukemia it was -28.3% (active).

Regarding `NC(=O)c1cc([N+](=O)[O-])c(Cl)c([N+](=O)[O-])c1Cl`, the growth in the test with SK-MEL-2 melanoma is -14.5% (active); in the test on EKVX NSCLC, 35.8% (inactive); in the test with SN12C renal, 18.8% (inactive); in the test with UO-31 renal, -62.6% (active); in the test on TK-10 renal (10 µM unless noted), -100% (active); with ACHN renal it was -89.7% (active). Also, the growth in the test on HL-60(TB) leukemia was -26.9% (active); in the test with CCRF-CEM leukemia, -23.5% (active).

In the case of `CCCCCCCC[N+]12CN3CN(CN(C3)C1)C2`, the growth was 120% (inactive) in the test with SK-MEL-2 melanoma; 96.8% (inactive) in the test with SN12C renal; 87.9% (inactive) in the test with UO-31 renal; 99.8% (inactive) with TK-10 renal (10 µM unless noted); 99.5% (inactive) in the test with ACHN renal; 92.5% (inactive) in the test on CAKI-1 renal. The growth in the test on HL-60(TB) leukemia was 137% (inactive); in the test with CCRF-CEM leukemia, 97.1% (inactive).

Take `C[C@H]1CC[C@@]2(NC1)O[C@H]1C[C@H]3[C@@H]4CC[C@H]5C[C@@H](O)CC[C@]5(C)[C@H]4CC[C@]3(C)[C@H]1[C@@H]2C`: the growth in the test on TK-10 renal (10 µM unless noted) is 25.1% [100 µM] (inactive) and -60.4% [100 µM] (active).

Consider `O=C(CBr)Nc1ccccc1`, for which the growth in the test on SK-MEL-2 melanoma is 97% (inactive); in the test with EKVX NSCLC, 111% (inactive); in the test on SN12C renal, 91% (inactive); in the test on UO-31 renal, 84.9% (inactive); in the test with TK-10 renal (10 µM unless noted) it was 87.4% (inactive); with ACHN renal, 104% (inactive). Besides, the growth in the test with CAKI-1 renal is 106% (inactive); in the test on HL-60(TB) leukemia, 96.1% (inactive); in the test on CCRF-CEM leukemia it was 14.7% (inactive).

Turning to `COc1ccc2c(ccc3oc([N+](=O)[O-])cc32)c1`, the growth in the test with SN12C renal is 6.57% (active); in the test on UO-31 renal it was -13.4% (active); in the test with TK-10 renal (10 µM unless noted), -15% (active); with ACHN renal it was 2.78% (active); in the test with CAKI-1 renal, 5.89% (active); in the test on A498 renal, -76.1% (active). In addition, the growth was -31.4% (active) in the test on HL-60(TB) leukemia and 4.13% (active) in the test with CCRF-CEM leukemia.

`Oc1c(I)cc(I)cc1I`: the growth in the test on SK-MEL-2 melanoma was 101% (inactive); with EKVX NSCLC, 108% (inactive); in the test with SN12C renal, 97.2% (inactive); in the test on TK-10 renal (10 µM unless noted), 103% (inactive); in the test with ACHN renal it was 103% (inactive); with CAKI-1 renal, 109% (inactive). The growth in the test on HL-60(TB) leukemia was 105% (inactive); with CCRF-CEM leukemia, 94.5% (inactive).

As for `COc1ccc(/C=C(\C)[N+](=O)[O-])cc1OC`, the growth is 21.4% (inactive) with SK-MEL-2 melanoma; 39.9% (inactive) in the test with SN12C renal; -83% (active) in the test on UO-31 renal; -69.2% (active) in the test with TK-10 renal (10 µM unless noted); -59.9% (active) with ACHN renal; -84.4% (active) with CAKI-1 renal. For the same compound, the growth in the test on A498 renal was 111% (inactive); in the test with HL-60(TB) leukemia, -38.4% (active); in the test on CCRF-CEM leukemia, -16.4% (active).

For `Cc1cc(C(C)(C)c2ccc(O)c(C)c2)ccc1O`, the growth with EKVX NSCLC was 85.2% (inactive); in the test with SN12C renal it was 89.9% (inactive); in the test with UO-31 renal it was 79% (inactive); in the test on TK-10 renal (10 µM unless noted), 98.9% (inactive); in the test on ACHN renal, 88.7% (inactive); with CAKI-1 renal it was 84.7% (inactive). The results for the growth with HL-60(TB) leukemia and with CCRF-CEM leukemia were 71.4% (inactive) and 127% (inactive), respectively.

Consider `COc1cc2c3cc1Oc1c(OC)c(OC)cc4c1C(Cc1ccc(cc1)Oc1cc(ccc1O)CC3N(C)CC2)N(C)CC4` (stereo unspecified), for which the growth with TK-10 renal (10 µM unless noted) is 48% [100 µM] (inactive) and -100% [100 µM] (active).

On to `COc1cc(/C=C/[N+](=O)[O-])cc(Br)c1OC`, for which the growth was 103% (inactive) with EKVX NSCLC; 28.7% (inactive) with SN12C renal; -1.36% (active) with UO-31 renal; -38.1% (active) in the test with TK-10 renal (10 µM unless noted); 60.7% (inactive) in the test on ACHN renal; 61.3% (inactive) in the test with CAKI-1 renal. Also, the growth is 0.838% (active) with HL-60(TB) leukemia and 6.59% (active) in the test on CCRF-CEM leukemia.

Turning to `Oc1c(Cl)cc(Cl)c2ccccc12.[Cu+2]`, the growth in the test with SK-MEL-2 melanoma is 86.1% (inactive); in the test with SN12C renal it was 99% (inactive); with UO-31 renal, 49% (inactive); in the test on TK-10 renal (10 µM unless noted) it was 119% (inactive); with ACHN renal, 91.9% (inactive); with CAKI-1 renal, 96.4% (inactive). For the same compound, the growth in the test on HL-60(TB) leukemia was 92% (inactive); in the test with CCRF-CEM leukemia it was 48.5% (inactive).

On to `[Cl][Sn]([c]1ccccc1)([c]1ccccc1)[c]1ccccc1`, for which the growth was -62.9% (active) in the test on SK-MEL-2 melanoma; -28.9% (active) in the test with SN12C renal; -87.9% (active) in the test with UO-31 renal; -92.7% (active) with TK-10 renal (10 µM unless noted); -89.2% (active) with ACHN renal; -87.8% (active) in the test with CAKI-1 renal. In addition, the growth is -25.3% (active) in the test with HL-60(TB) leukemia and -46% (active) in the test on CCRF-CEM leukemia.

As for `O=[P+](O)c1ccccc1`, the growth in the test on SK-MEL-2 melanoma was 109% (inactive); in the test on EKVX NSCLC it was 115% (inactive); with SN12C renal it was 104% (inactive); in the test with TK-10 renal (10 µM unless noted), 117% (inactive); in the test on ACHN renal it was 102% (inactive); in the test with CAKI-1 renal, 103% (inactive). Also, the figures for the growth with HL-60(TB) leukemia and in the test on CCRF-CEM leukemia were 106% (inactive) and 79.9% (inactive), respectively.

With `CC(=O)c1ccccc1O`, the growth in the test with HL-60(TB) leukemia was 85.9% (inactive) and 82.5% (inactive) and 101% (inactive).

On to `Cc1cc(C)c(C[N+](C)(C)C)c(C)c1C`, for which the growth was -19.5% (active) with SK-MEL-2 melanoma; 0.359% (active) in the test with SN12C renal; 4.54% (active) in the test with UO-31 renal; 6.7% (active) with ACHN renal; 5.45% (active) in the test on CAKI-1 renal; -2.18% (active) in the test on CCRF-CEM leukemia.

Consider `CCOC(=O)c1[nH]cnc1/N=N/N(C)N`, for which, in the test on TK-10 renal (10 µM unless noted), the growth was 99.8% [100 µM] (inactive) and -100% [100 µM] (active).
